Screening results as filed in PubChem BioAssay.
S1P2 agonist = S1P2 (human) receptor agonism; AID 729; activation, % at 4.5 µM; S1P2-expressing cell line, agonist reporter read-out; O95136; 0.46% of 97,000 active; in the data active means activation above about 16%;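 further: 0% = vehicle low control and 100% = maximal reference agonist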
S1P2 blocker = blocks the human S1P2 receptor; cell-based S1P2 antagonist assay, inhibition at 5 uM; inhibition, % at 5 µM; 0.21% of 97,000 active; AID 736; in the data active means inhibition above about 45%;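 further: CRE beta-lactamase reporter cells expressing human S1P2 stimulated with S1P; 0% = agonist at EC80 alone and 100% = agonist plus reference antagonist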
GALR2 ag = activates the human galanin receptor 2; 0.48% of 140,000 active; GALR2-expressing cells, agonist activation read-out; activation, % (no concentration beside the values); AID 803; in the data active means activation above about 5%, passing the limit was not always enough;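 further: 0% = vehicle buffer wells and 100% = reference agonist at full effect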
Target sequence (O43603 whole entry, looked up): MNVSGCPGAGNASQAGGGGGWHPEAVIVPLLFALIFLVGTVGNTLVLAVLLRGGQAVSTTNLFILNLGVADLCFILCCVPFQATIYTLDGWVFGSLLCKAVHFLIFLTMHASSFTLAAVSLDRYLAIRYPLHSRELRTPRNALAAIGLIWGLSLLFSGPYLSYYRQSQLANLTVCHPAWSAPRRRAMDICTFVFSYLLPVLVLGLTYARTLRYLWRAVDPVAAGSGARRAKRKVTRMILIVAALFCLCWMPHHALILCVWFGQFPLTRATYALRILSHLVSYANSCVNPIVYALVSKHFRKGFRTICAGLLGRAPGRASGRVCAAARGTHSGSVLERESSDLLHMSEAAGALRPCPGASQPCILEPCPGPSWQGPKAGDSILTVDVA
GALR2 blocker = GALR2 (human) receptor antagonism | AID 828 | inhibition, % at 4 µM | GALR2-expressing cells, antagonist mode | O43603 | 0.39% of 140,000 active; in the data active means inhibition above about 27%;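 further: cells stimulated with galanin 1-16 at roughly its EC80; 0% = agonist challenge control and 100% = basal control without agonist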
Phagocyt inh = macrophage phagocytosis inhibition. 0.07% of 110,000 active. inhibition, % at 5 µM. AID 1029. J774A.1 macrophage IgG-bead phagocytosis, imaging;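 active means inhibition above the mean of the plate negative controls plus 5 SD, cut at about 13% in these data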;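 further: phagocytic index as fraction of beads internalized from green versus red external bead signal; plate controls were DMSO negative control for no effect and cytochalasin-D positive control for full effect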
GALR2 agon conf = GALR2 (human) agonism confirmed; shares compounds with GALR2 ag; GALR2-expressing cells, agonist activation; activation, % at 5.6 µM; 10% of 460 active; AID 864; in the data active means activation above about 8.4%;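 further: 0% = buffer-only vehicle wells and 100% = full reference agonist response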
BLA act counter = counter-screen for GALR2 agonists: beta-lactamase reporter activators; CHO NFAT-bla reporter, beta-lactamase FRET activation; activation, % at 5.6 µM; 10% of 460 active; AID 865; shares compounds with GALR2 ag;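 active means activation above the screen-wide mean activation plus 3 SD, cut at about 8% in these data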;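 further: 0% = DMSO with PBS wells and 100% = thapsigargin positive control wells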
* = called active by the depositor; . = no result given. Sampled rows, rich in hits. Any-hit rate of the full collection: about 1.3%.

SMILES	S1P2 agonist	S1P2 blocker	GALR2 ag	GALR2 blocker	Phagocyt inh	GALR2 agon conf	BLA act counter
Cc1cc(=O)oc2c3c4c(cc12)OCCN4CCC3	5	-9	15*	18	.	1	3
Cc1cccc(NC(=O)/C(C#N)=C/c2cn(CC(=O)NCc3ccco3)c3ccccc23)c1C	.	.	29*	6	-4	11*	8.2*
COC(=O)C1=CNC=C(C(=O)OC)C1c1ccccc1Cl	7	1	9	1	-3	1	3
Cn1nc(-c2ccc(N3CCOCC3)c(NS(=O)(=O)c3ccc(Cl)cc3)c2)c2ccccc2c1=O	-1	-29	1	6	.	.	.
CCOc1ncccc1C(=O)OCC(=O)Nc1ccc(-c2nc3ccc(C)cc3s2)cc1	.	.	11*	-5	-1	7	-1
COc1ccc(C(=O)/C=C/c2cn(CN3CCN(C)CC3)c3ccccc23)cc1	2	14	6	9	-1	.	.
COCCOC(=O)c1c(C)n(C)c2ccc(OC(=O)c3ccco3)cc12	-7	-10	86*	-9	0	0	1
CCCn1nc(NC(=O)c2cccs2)c2cc3ccccc3nc21	6	10	2	24	.	.	.
CN(NC(=O)C(C)(C)C)c1nc(-c2ccccc2)nnc1C(F)(F)F	-6	-11	10	2	.	-1	-3
NC(CC(=O)OC1CCCCC1)C(=O)OC1CCCCC1 (configuration not stated)	2	9	8	-3	0	-1	-1
CCN(c1ccccc1)S(=O)(=O)c1cc(C(=O)Oc2ccc3c(C)cc(=O)oc3c2)ccc1C	.	.	0	1	-12	.	.
COc1ccc(CCN2CCC(Nc3nc4ccccc4n3Cc3ccc(F)cc3)CC2)cc1	.	.	25*	2	.	18*	3
COc1ccc(NC(=O)c2ccccc2F)cc1Cl	0	-3	15*	10	-1	-1	-2
CC(C)CC1=NN(C(=O)c2ccncc2)C(O)(C(F)(F)F)C1 (configuration not stated)	.	.	0	-15	-3	.	.
COc1cc([C@H]2c3[nH]c4ccccc4c3C[C@H]3C(=O)N4[C@@H](c5cc(OC)c(OC)c(OC)c5)c5[nH]c6ccccc6c5C[C@H]4C(=O)N23)cc(OC)c1OC	.	.	9.6*	-5	.	3	2
CCOC(=O)c1c(NC(=O)C2=C(C)NC(=S)NC2c2ccc(CC)cc2)sc(C)c1C (configuration not stated)	.	.	9.5*	-2	-1	4	4
CCOC(=O)c1ccc(-c2ccc(/C=C(\C#N)C(=O)NCc3cccs3)o2)cc1	.	.	9.3*	0	-6	9.4*	8.7*
Cc1nc2cc3nc(C)sc3cc2s1	.	.	0	2	2	.	.
COc1ccc(NS(=O)(=O)c2cc([N+](=O)[O-])ccc2N/N=C\c2c(C)[nH]c3ccccc23)cc1	-4	-6	-2	9	0	.	.
O=C(CSc1ncc(-c2ccccc2)n1CC1CCCO1)N1CCCCC1 (configuration not stated)	.	.	0	-2	2	.	.
CCOC(=O)N1CCN(C(=O)c2ccc3c(=O)n(CCc4ccccc4)c(=S)[nH]c3c2)CC1	-4	7	11	-12	.	0	0
Cc1cc(NC(NC(=O)c2ccco2)(C(F)(F)F)C(F)(F)F)no1	-6	-14	8	4	0	0	-1
CCCn1nc(NC(=O)c2cccs2)c2cc3cc(OC)ccc3nc21	5	-16	9	-12	3	1	2
COc1ccc(C2NC(=S)N3C(c4ccc(OC)cc4)NC(=S)N23)cc1 (configuration not stated)	-5	-8	-2	2	2	.	.
CC1CCc2cc(F)cc3c(O)c(C(=O)NCc4ccco4)c(=O)n1c23 (configuration not stated)	-10	17	9.5*	0	.	0	-1
SMILES	S1P2 agonist	S1P2 blocker	GALR2 ag	GALR2 blocker	Phagocyt inh	GALR2 agon conf	BLA act counter
Cc1cc(C)cc(OCc2nnc(SCC(=O)OC(C)C)o2)c1	-3	-14	-2	4	.	.	.
COc1ccc(C(=O)c2sc(NC(C)C)nc2N)cc1OC	-2	8	-3	2	-4	.	.
O=C(Cc1ccc(-n2c(=O)[nH]c3ccsc3c2=O)cc1)N1CCN(c2ccc(Cl)cc2)CC1	.	.	1	9	-6	.	.
COCc1nnc(NC(=O)C(C)C)s1	3	-9	136*	-1	5	-1	0
CCOC(=O)N1CCN(S(=O)(=O)c2c(C)cc(C)cc2C)CC1	1	17	-1	-8	-1	.	.
COc1cc(C(=S)N2CCCC2)cc(Cl)c1OCC(=O)Nc1ccc(C)cc1C	.	.	-2	-1	-3	.	.
CCCC(=O)c1ccc(N2CCN(C(=O)OCC)CC2)c(F)c1	-3	7	30*	-5	1	-1	0
S=C1NC(c2ccccc2)N2C(=S)NC(c3ccccc3)N12 (configuration not stated)	-3	-15	12*	-4	2	0	0
Cc1ccc(NC(=O)CN2CCCN(S(=O)(=O)c3ccc(Br)s3)CC2)cc1	-3	-12	8	-3	-1	0	-1
C=CCOc1ccc(C2/C(=C(\O)c3ccc(F)cc3)C(=O)C(=O)N2CCCN(C)C)cc1 (configuration not stated)	-10	6	8.3*	7	-1	0	0
CC(C)OC(=O)c1cccc(-c2ccc(C=O)o2)c1	.	.	0	1	1	.	.
COc1ccc2cc(-c3cc(C(=O)OCC(=O)NC4CCS(=O)(=O)C4)c4ccccc4n3)ccc2c1 (configuration not stated)	.	.	11*	14	5	14*	25*
COc1ccc(Cn2c(-c3ccc(Br)cc3)c[n+]3ccccc23)cc1	.	.	1	0	3	.	.
COc1ccc(COc2cc(-c3cccc(OC)c3)nc3ccc(NC(=O)c4ccc(C)cc4)cc23)cc1	.	.	-2	13	.	.	.
Cc1cccc(C)c1NC(=O)c1cc(S(=O)(=O)N2CCOCC2)ccc1F	-11	-5	-2	7	.	.	.
O=C(Cn1c(COc2ccccc2)nc2ccccc21)Nc1cc(Cl)cc(Cl)c1	.	.	2	-6	-8	.	.
CCSc1nnc(-c2cccnc2)n1-c1ccc(C)c(Cl)c1	-3	-6	9	-32	-1	0	0
O=C(Nc1cccc(C(F)(F)F)c1)c1cc(-c2ccc(F)cc2)on1	-7	6	9	1	1	0	-2
CC(C)N1C(=O)S/C(=C/c2ccc3c(c2)n(C)c(=O)n3C)C1=O	0	-5	97*	3	4	0	1
N#Cc1c(-c2ccccc2)cc(-c2ccco2)c(C#N)c1N	11	-35	10	-6	-2	8	11*
O=C1OCCN1C(=O)[C@H]1[C@H](c2ccc(Cl)cc2)C(c2cccc(Cl)c2)=NN1c1ccccc1	.	.	23*	-1	.	10*	19*
COc1ccccc1NC(=O)CSCc1nc2ccccc2[nH]1	.	.	-1	16	-9	.	.
